Compound activity (PubChem)
A selection: hits, their analogues and other compounds. The true share with any hit is near 27%.
EphB4 ephrin blk = antagonists of human EphB4-ephrin-B2 interaction | EphB4 LBD / TNYL-RAW-Alexa532 peptide, fluorescence polarization | inhibition, % at 7 µM | actives 0.15% (n = 97,000) | AID 720;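 active means inhibition above the screen-wide mean inhibition plus 3 SD, cut at about 15% in these data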;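 further: 0% = DMSO wells and 100% = excess unlabeled TNYL-RAW peptide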
CYP2C19 act = activators of human cytochrome P450 2C19; P33261; recombinant CYP2C19, luciferin-H EGE luminescence; hits give high values; 0 = fully inhibited enzyme, 1 = untreated enzyme; activation factor at 5 µM; 96,000 tested, under 10 active; AID 1025;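 active means activation factor of at least 2 at 5 µM in the primary screen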;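 further: 0 = wells with 2.5 mM tranylcypromine and 1 = vehicle-only wells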
Target sequence (P33261 whole entry, looked up): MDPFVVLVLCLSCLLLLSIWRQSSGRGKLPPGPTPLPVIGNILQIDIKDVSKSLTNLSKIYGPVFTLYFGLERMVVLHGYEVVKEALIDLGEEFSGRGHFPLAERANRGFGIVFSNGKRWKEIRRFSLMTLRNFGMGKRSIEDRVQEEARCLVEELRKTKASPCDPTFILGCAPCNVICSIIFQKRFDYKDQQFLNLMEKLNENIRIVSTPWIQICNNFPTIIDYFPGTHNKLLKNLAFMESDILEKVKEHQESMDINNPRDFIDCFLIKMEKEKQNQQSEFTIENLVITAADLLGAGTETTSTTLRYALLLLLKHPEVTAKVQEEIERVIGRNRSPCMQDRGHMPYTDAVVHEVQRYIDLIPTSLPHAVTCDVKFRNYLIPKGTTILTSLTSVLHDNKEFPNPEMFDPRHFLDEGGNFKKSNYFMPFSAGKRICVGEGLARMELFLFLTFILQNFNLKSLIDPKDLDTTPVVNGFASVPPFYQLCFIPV
CYP2C19 inh = human CYP2C19 inhibition; actives 21% (n = 96,000); inhibition, % at 5 µM; AID 778; CYP2C19 Supersomes, luciferin-H EGE luminescence, 30 min; P33261;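 active means CYP2C19 inhibition above a set limit at 5 µM in the primary screen, cut at about 50% in these data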;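 further: plate controls were negative control wells for no effect and 2.5 mM tranylcypromine positive control for full effect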
CYP2C9 inhib = blocks human cytochrome P450 2C9; actives 20% (n = 96,000); CYP2C9 Supersomes, luciferin-H conversion, luminescence; P11712; AID 777; inhibition, % at 5 µM;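 active means blocking of liver enzyme CYP2C9 beyond about 50% at 5 µM, limit read from the data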
CYP2C9 act = increases human cytochrome P450 2C9 activity; P11712; recombinant CYP2C9, luciferin-H conversion, luminescence; hits give high values; factor 1 = untreated enzyme, 0 = blocked; activation factor at 5 µM; actives 1.4% (n = 96,000);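 active means activation factor of 2 or more for CYP2C9 at a 5 µM dose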;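 further: 0 = sulfaphenazole-blocked wells and 1 = vehicle-only wells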
Starred values were filed as active, the others as inactive; x = no result given.

SMILES | EphB4 ephrin blk | CYP2C19 act | CYP2C19 inh | CYP2C9 inhib | CYP2C9 act
CCOC(=O)COc1cc2c3c(c(=O)oc2cc1C)CCCC3 | -1 | 0.8 | 25 | 60* | 0.4
Cc1ccc(S(=O)(=O)N=Nc2c(O)[nH]c3ccccc23)cc1 | -3 | 1.2 | -21 | -22 | 1.2
CCC(c1nnnn1C(C)(C)CC)N(CCCO)Cc1cc2cccc(C)c2[nH]c1=O (configuration not stated) | 4 | 0.3 | 71* | 75* | 0.3
COC(=O)c1ccccc1NC(=O)CSc1ccccc1 | x | 0 | 95* | -28 | 1.3
CCSc1ccccc1C(=O)NCCCn1ccnc1 | 8 | 0.1 | 92* | 63* | 0.4
c1csc(-c2csc(-c3cccs3)n2)c1 | -6 | 1.1 | -7 | -1 | 1
COc1cccc(N(C(C)=O)c2nc(C)cc(C)c2C#N)c1 | 0 | 0.7 | 26 | 3 | 1
Cc1ccccc1N1C(=O)N(c2cccc(C(F)(F)F)c2)C2CS(=O)(=O)CC21 (configuration not stated) | -12 | 0.4 | 63* | 20 | 0.8
Cc1ccc(S(=O)(=O)N(C)Cc2ccc(-c3nnco3)cc2)cc1 | -1 | 0.5 | 48 | 16 | 0.8
O=C(O)CCc1ccc(-c2ccccc2)n1CC1CCCO1 (configuration not stated) | 2 | 0.4 | 64* | 3 | 1
Cc1ccc(-c2nnn(CC(=O)N(Cc3ccccc3)C(C(=O)NC3CCCC3)c3ccncc3)n2)o1 (configuration not stated) | -4 | 0.5 | 45 | 55* | 0.4
Cc1cc(C(=O)Nc2c(C)nn(Cc3ccccc3Cl)c2C)no1 | -2 | 0.9 | 13 | 32 | 0.7
COc1ccccc1-n1c(SCC(=O)Nc2ccc(F)cc2)nc2c(c1=O)SCC2 | x | 0.7 | 28 | 36 | 0.6
Cc1ccc2cc3c(nc2c1)N(Cc1ccco1)CC3 | 1 | 0.9 | 9 | 5 | 1
CN(Cc1nc2ccccc2c(=O)[nH]1)C(=O)c1ccc(S(=O)(=O)N(C)C)cc1 | 4 | 0.8 | 24 | 19 | 0.8
Cn1c(-c2c(N)n(CCc3ccccc3)c3nc4ccccc4nc23)nc2ccccc21 | -3 | 0.4 | 58* | 100* | 0
CCOc1ccc(-c2nnn(CC(=O)NCc3cccs3)n2)cc1 | 3 | 0.6 | 44 | 8 | 0.9
O=C(C1CCN(S(=O)(=O)c2cccs2)CC1)N1CCc2ccccc2C1 | -3 | 0.8 | 22 | 8 | 0.9
CCOc1ccc(C(=O)CSc2nnc(N)s2)cc1 | 2 | 0.4 | 58* | 34 | 0.7
c1ccc(OCCSc2nnnn2-c2ccccc2)cc1 | 12 | 0.9 | 11 | 36 | 0.6
O=C(CSc1nc2c(cnn2-c2ccc(F)cc2)c(=O)[nH]1)N1CCOCC1 | -6 | 1.2 | -18 | 7 | 0.9
CCc1ccc(C(C)NC(=O)C2(C)CC2(Br)Br)cc1 (configuration not stated) | -6 | 0.1 | 90* | 71* | 0.3
CCn1cc(C(=O)NCc2cccc(F)c2)c(=O)c2cc(F)c(N3CCN(C(=O)c4ccco4)CC3)cc21 | -10 | 0.6 | 41 | 84* | 0.2
CC(C)Cn1c(Br)nc2c1c(=O)n(CCC#N)c(=O)n2C | 0 | 1 | 1 | -8 | 1.1
Cc1ccc(Cn2cccc(NC(=O)NC3CCCCC3)c2=O)cc1 | -10 | 0.4 | 65* | 33 | 0.7
SMILES | EphB4 ephrin blk | CYP2C19 act | CYP2C19 inh | CYP2C9 inhib | CYP2C9 act
Cc1ccc(OCC(=O)NCCO)cc1C | -5 | 0.9 | 11 | -28 | 1.3
Cc1ccc(CNCCC2=CCCCC2)cc1 | -4 | 0.1 | 94* | -4 | 1
COc1ccc(/C=N/NC(N)=S)cc1OC(=O)c1cccc2ccccc12 | -10 | 0.7 | 29 | 58* | 0.4
CCC(CC)NC(=O)c1cc2c(C)nn(Cc3ccccc3Cl)c2s1 | 0 | 0.6 | 39 | 71* | 0.3
CN1CCN(c2ccc(NC(=O)COc3ccccc3Cl)cc2)CC1 | 4 | 0.8 | 22 | 0 | 1
Cc1cc(C)cc(NS(=O)(=O)c2ccc3oc(=O)ccc3c2)c1 | 11 | 0 | 100* | 62* | 0.4
Nc1ccc(C(=O)N/N=C\c2cc(N=Nc3cccc4ccccc34)ccc2O)cc1 | -5 | 0.9 | 12 | 14 | 0.9
Cc1c(-n2cc(C(=O)c3cc(Br)ccc3O)cc(C#N)c2=O)c(=O)n(-c2ccccc2)n1C | 3 | 0.6 | 36 | 64* | 0.4
O=C(CCC(=O)NC1CCCCCC1)Nc1nnc(C(F)(F)F)s1 | -3 | 1 | -1 | 66* | 0.3
CN(C)c1ccc(-c2nn3c(-c4cccnc4)nnc3s2)cc1 | x | 0.6 | 38 | 10 | 0.9
Clc1ccc(Cn2cc(Br)cn2)cc1Cl | -7 | 0.3 | 72* | 39 | 0.6
CCCCOC(=O)c1ccc(NC(=O)c2cc(Cl)ccc2OC)cc1 | 1 | 0.8 | 23 | -148 | 2.5*
O=C(c1cnccn1)N(Cc1ccco1)C1(C(=O)NC2CCCC2)CCCCC1 | -4 | 0.9 | 8 | 5 | 1
O=C1NCCc2c1[nH]c1c(Cl)ccc(Cl)c21 | 2 | 0.9 | 6 | -143 | 2.4*
COc1ccc(Oc2cn[nH]c2-c2ccc(O)cc2O)cc1 | -8 | 0 | 100* | 99* | 0
CCOC(=O)C1CCN(CC(O)COc2ccc(C(=O)CC)cc2)CC1 (configuration not stated) | -6 | 1 | 4 | 6 | 0.9
O=C(Nc1nccs1)C1CC2CCC1C2 (configuration not stated) | 1 | 0.8 | 18 | 5 | 1
COc1cc(OC)cc(C(=O)NC2CCN(Cc3nnnn3Cc3cccs3)CC2)c1 | -6 | 0.5 | 47 | -13 | 1.1
CC(=O)N1CCN(C2c3cccc4cccc(c34)C2NS(=O)(=O)c2ccccc2)CC1 (configuration not stated) | 3 | 0.3 | 74* | 68* | 0.3
CN(C)c1ccc(/C=N/N=C2/NC(=O)/C(=C/c3ccc([N+](=O)[O-])cc3)S2)cc1 | 0 | 0.9 | 7 | -19 | 1.2
Cc1ccc(C(=O)Nc2nc(=O)n(C(=O)CC(C)C)s2)cc1 | 11 | 0.9 | 8 | 84* | 0.2
CCOC(=O)c1c(C)[nH]c(C)c1C(=O)CSc1nnc(-c2ccncc2)n1C | -7 | 0 | 98* | 63* | 0.4
O=C(CC12CC3CC(CC(C3)C1)C2)NCc1ccncc1 | -5 | 0 | 99* | 88* | 0.1
CCOC(=O)C1CCN(C(c2cccc(OC)c2)c2sc3nc(C)nn3c2O)CC1 (configuration not stated) | x | 0.1 | 87* | 19 | 0.8
O=C1CCC/C1=c1\s/c(=C\c2cccnc2)c(=O)n1-c1ccccc1 | x | 0.7 | 28 | 12 | 0.9
Cc1ccc(C2C(C#N)=C(N)N(c3ncn[nH]3)C3=C2C(=O)CC(C)(C)C3)cc1 (configuration not stated) | 9 | 0.7 | 28 | 65* | 0.4
CSCCC(NS(=O)(=O)c1cccs1)C(=O)NCc1cccs1 (configuration not stated) | 5 | 0.7 | 26 | 33 | 0.7
O=C(Nc1ccccc1C(=O)N1CCOCC1)C1CC(=O)N(C2CCCC2)C1 (configuration not stated) | 5 | 1.2 | -16 | -14 | 1.1
c1cc2c(cc1C1CCCCC1)c1c3n2CCCNC3CCC1 (configuration not stated) | -3 | x | x | x | x
